Pf apPOL inh – Pf-apPOL DNA polymerase inhibition; hit rate 0.25% among 210,000; Recombinant Pf-apPOL, molecular beacon fluorescence, 1.5 h; inhibition, % at 10 µM; AID 1794808
mHTT-CaM PPI inh – disrupts binding of mutant huntingtin to calmodulin. hit rate 3.6% among 190,000. inhibition, % at 15 µM. AlphaScreen His-mHTT/GST-CaM binding, luminescence. P42858;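 further: 0% = both proteins with DMSO and 100% = one protein alone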
The depositor's hits bear a star; . = no result shown; ! = a repeat was not active. The full list was thinned out, with hits kept by preference. No stated cut-off is given here; in the data, active means inhibition above about 50%; inactive means the rest.

SMILES | Pf apPOL inh | mHTT-CaM PPI inh
COc1ccccc1C(=O)N1CCCC(c2ccnc(-c3cccc(C)c3)n2)C1 (stereo unspecified) | -5 | 22
CCCCNC(=O)C(C)C1CCN(C(=O)c2sc(-c3ccc(F)cc3)nc2C)CC1 (stereo unspecified) | -4 | -3
COc1ccc(CNCc2cc3c(cc2[N+](=O)[O-])OCO3)cc1 | -9 | 9
O=C(CN(c1ccccc1)S(=O)(=O)c1ccc(Cl)cc1)Nc1ccc2c(c1)OCO2 | -2 | 11
N#Cc1c(Nc2ccc(F)cc2)sc2c(O)cc(=O)[nH]c12 | -3 | 51*
O=C(Nc1ccc2c(c1)OCO2)c1cnn2c1NC(c1cccs1)CC2C(F)(F)F (stereo unspecified) | 76* | 7
COc1ccc(N2CCN(CC(O)COC3CCC(C(C)(C)C)CC3)CC2)cc1 (stereo unspecified) | -3 | 34
COc1ccc(-c2ccc(/C=C3\C(=O)NN(c4ccc(Cl)c(Cl)c4)C3=O)o2)cc1[N+](=O)[O-] | -1 | 29
O=C(NCC1CC1)c1nnn(Cc2ccc(Cl)cc2)c1-n1cccc1 | -4 | 0
O=C1CC(CNS(=O)(=O)c2cccc(C(F)(F)F)c2)CN1c1ccc(Cl)cc1 (stereo unspecified) | -2 | 46
Cc1cc(=O)c2c([nH]1)C(O)=C(CN(C)C)C(=O)C2=O | 5 | -3
CC(C)(C)c1csc(NC(=O)c2ccc(N3CCOCC3)c([N+](=O)[O-])c2)n1 | 2 | 55*
Oc1ccc(-c2csc(-c3ccccc3)n2)cc1O | 0 | 26
COc1ccccc1NC(=O)c1c(NCc2sccc2C)sc2c1CCC2 | -20 | 56*
CCCCN(C)CCCNC(=O)CC(C(=O)N1CCc2ccccc21)n1ccnc1 (stereo unspecified) | -14 | -3
CCN(CCCNC(=O)C1CCCN(S(=O)(=O)N2CCCC2)C1)c1cccc(C)c1 (stereo unspecified) | -27 | 36
COc1cc(C=O)cc(Br)c1OCc1cccc(Cl)c1 | -3 | -54
Cc1c(C(=O)Nc2c3c(nn2-c2ccc([N+](=O)[O-])cc2)CSC3)cccc1[N+](=O)[O-] | -6 | 3
CC(C)Cn1c(=O)c(N2CCN(C(=O)Cc3ccsc3)CC2)nc2ccncc21 | -5 | -2
Cc1ccc(-c2nc3cc(N)ccc3o2)cc1C | -17 | 24
OC(CCN1CCCCC1)c1ccc(-c2ccccc2)cc1 (stereo unspecified) | -4 | .
COc1ccc(N(CC(=O)Nc2ccc(Br)c(C)c2)S(C)(=O)=O)c(OC)c1 | 0 | 54*
CC(=O)c1cc(C#N)c(SC/C=C/c2ccccc2)nc1C | -19 | 97*
COc1ccc(C2/C=C\CN(C(=O)C3CCCCC3)CC(=O)N2Cc2ccc(F)cc2)cc1 (stereo unspecified) | 2 | 29
COc1ccccc1C(=O)Nc1cccc(-c2nc3cc(C)ccc3o2)c1C | 0 | -6
SMILES | Pf apPOL inh | mHTT-CaM PPI inh
Cc1nc(NC(=O)C2CCCN(c3ccc(-n4cccn4)nn3)C2)sc1C (stereo unspecified) | -8 | 94*
COc1ccccc1NC(=O)N1CCC(N2CCN(Cc3ccc(F)cc3)C2=O)CC1 | 0 | -2
COc1ccc(Cl)cc1NC(=O)c1cnn2c(C(F)(F)F)cc(-c3ccco3)nc12 | 5 | 1
COc1cc(OC)c2c(-c3ccccc3)cc(=O)oc2c1C(CCN1CCN(c2ccccc2)CC1)c1ccc(N(C)C)cc1 (stereo unspecified) | -6 | 69*
Cc1cccc(NC(=O)CN2CCc3ccccc3C2C(=O)N2CCC(C)CC2)c1C (stereo unspecified) | -4 | 4
CC(C)(C)c1ccc(C(=O)N2CCN(c3ccc([N+](=O)[O-])c(NCc4ccco4)c3)CC2)cc1 | -11 | 30
COc1ccc(C)cc1NC(=O)c1c(C)c(C)c(C)c(C)c1C | 1 | 2
CC(=O)N1CC(C(=O)NCCN(C)C)CC(c2ccccc2)C1 (stereo unspecified) | -2 | -1
CCCC1c2ccc(C)n2CCN1C(=O)Nc1cccc(Cl)c1 (stereo unspecified) | 6 | 28
CC1(C)Nc2ccccc2-c2c1ssc2=Nc1cccc(Cl)c1 | . | 69*
COc1ccc(Cl)cc1C(=O)N1CCC(c2nc(C(=O)N3CCCC3)c(C)o2)CC1 | 1 | -2
O=C(Nc1ccc(Oc2ccccc2)cc1)C1CC(=O)N(c2ccccc2Cl)C1 (stereo unspecified) | 0 | 72*
O=C(NCCc1ccccc1)N1CCCC1c1nc(-c2cccc(Cl)c2)no1 (stereo unspecified) | -3 | 61*
O=C(CCc1csc(NC(=O)c2ccc(F)cc2)n1)Nc1nc(-c2ccco2)cs1 | 10 | 58*
O=C(O)c1cc2ncc(Br)cn2n1 | 69* | 4
Cc1ccsc1CN1CCOCC1 | -1 | 0
CSc1ccc(C(C)=O)s1 | . | -5
CCC1=NN(C(=O)c2cccc(Cl)c2)C(O)(c2ccc(Br)cc2)C1 (stereo unspecified) | 4 | 89*

From PubChem
